The values below come from PubChem BioAssay (NCI).

Among the test systems are RPMI-8226 leukemia; OVCAR-8 ovarian; OVCAR-5 ovarian; OVCAR-4 ovarian; SK-OV-3 ovarian; IGROV1 ovarian; OVCAR-3 ovarian; HS 578T breast; NCI/ADR-RES ovarian; T-47D breast; BT-549 breast; MDA-MB-435 melanoma; SW-620 colon; MCF7 breast; HCT-116 colon; HCC-2998 colon; KM12 colon.
Holding throughout (experiment): NCI-60 one-dose screen, 48 h (100 = growth as untreated, 0 = no growth, -100 = all killed)
What all share (conditions): 10 µM unless noted

The structures appear in SMILES notation. About 83,000 compounds went through this panel and 20% of them were active in at least one assay; those are over-represented in the sample as a whole.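 Treatment: one concentration, 48 hours, 96-well format. Scoring: percent growth, with anything below 10 considered active.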 Values without a mark were called inactive. Active and inactive are the calls of the source.

For the molecule `CCC(c1ccc(O)cc1)C(CC)c1ccc(O)c(F)c1` (configuration not stated), the growth in the assay with RPMI-8226 leukemia was 63.7%; in the assay with OVCAR-8 ovarian it was 98.4%; with OVCAR-5 ovarian it was 93.5%; in the assay with OVCAR-4 ovarian, 75.3%; in the assay on SK-OV-3 ovarian, 99%; in the assay with IGROV1 ovarian, 83%. Further, the growth in the assay with OVCAR-3 ovarian was 85.3%; in the assay with HS 578T breast, 73.9%; in the assay on NCI/ADR-RES ovarian, 81.8%; in the assay with T-47D breast it was 65.8%; in the assay on BT-549 breast, 92.9%; in the assay with MDA-MB-435 melanoma it was 75.1%. The growth in the assay with SW-620 colon was 93.7%; in the assay on MCF7 breast, 103%; with HCT-116 colon, 59%; with HCC-2998 colon, 96.4%; with KM12 colon, 82.6%.
For the molecule `O=C(O)c1ccc(=O)[nH]n1`, the growth in the assay with RPMI-8226 leukemia was 107%; with OVCAR-8 ovarian, 103%; in the assay on OVCAR-5 ovarian, 104%; in the assay on OVCAR-4 ovarian, 113%; in the assay on SK-OV-3 ovarian it was 106%; with IGROV1 ovarian, 137%. The growth is 115% in the assay on OVCAR-3 ovarian; 111% in the assay on HS 578T breast; 109% in the assay on NCI/ADR-RES ovarian; 105% in the assay with T-47D breast; 112% with MDA-MB-435 melanoma; 102% in the assay on SW-620 colon. For the same molecule, the growth in the assay on MCF7 breast is 97.2%; with HCT-116 colon, 106%; with KM12 colon it was 123%.
For `CN1CCN(Cc2ccc(NC(=O)c3[nH]ncc3Nc3ncnc4sccc34)cc2)CC1`, the growth is -4.38% (active) in the assay on RPMI-8226 leukemia; 12% in the assay on OVCAR-8 ovarian; 21.2% with OVCAR-5 ovarian; 10.2% in the assay with OVCAR-4 ovarian; 31.4% in the assay on SK-OV-3 ovarian; 23.6% with IGROV1 ovarian. Besides, the growth in the assay on OVCAR-3 ovarian was 3.42% (active); in the assay on HS 578T breast, -2.25% (active); in the assay on NCI/ADR-RES ovarian, 16.4%; in the assay on T-47D breast, 27.7%; with BT-549 breast, -5.78% (active); with MDA-MB-435 melanoma, 25.8%. For the same molecule, the growth in the assay with SW-620 colon was 6.8% (active); with MCF7 breast it was 9.47% (active); in the assay on HCT-116 colon, 6.91% (active); in the assay on HCC-2998 colon, -1.02% (active); with KM12 colon, 5.21% (active).
Consider `COc1ccc2[nH]c(=O)c(/C=C/C(=O)c3ccc(Nc4nccc(-c5ccc6ccccc6c5)n4)cc3)cc2c1`, for which the growth with RPMI-8226 leukemia was 105%; in the assay with OVCAR-8 ovarian, 100%; with OVCAR-5 ovarian it was 104%; with OVCAR-4 ovarian it was 131%; in the assay on SK-OV-3 ovarian, 105%; with IGROV1 ovarian it was 98.9%. Further, the growth in the assay with OVCAR-3 ovarian was 105%; with HS 578T breast, 98.8%; in the assay with NCI/ADR-RES ovarian, 99.2%; in the assay on T-47D breast it was 97.2%; in the assay with MDA-MB-435 melanoma, 108%; in the assay with SW-620 colon, 97.1%. Moreover, the growth in the assay on MCF7 breast was 92.8%; with HCT-116 colon it was 91.1%; in the assay with HCC-2998 colon, 104%; in the assay with KM12 colon it was 93.3%.
Regarding `CN(C)CCOc1ccc(-c2nc3ccc(-c4nc5ccc(N6CCN(C)CC6)cc5[nH]4)cc3[nH]2)cc1`, the growth with RPMI-8226 leukemia was 35.5%; with OVCAR-8 ovarian, 63.6%; in the assay with OVCAR-5 ovarian it was 83%; with OVCAR-4 ovarian, 68%; in the assay with SK-OV-3 ovarian, 69.5%; with IGROV1 ovarian, 90%. Moreover, the growth was 94.9% in the assay with OVCAR-3 ovarian; 76.4% with HS 578T breast; 108% in the assay on NCI/ADR-RES ovarian; 55.3% in the assay with T-47D breast; 61.2% in the assay on MDA-MB-435 melanoma; 66.3% in the assay on SW-620 colon. Besides, the growth was 35.5% in the assay with MCF7 breast, 48.3% in the assay on HCT-116 colon, 99% in the assay with HCC-2998 colon and 57.3% in the assay on KM12 colon.
Regarding `O=C(CO[N+](=O)[O-])Nc1ccc(C(=O)/C=C/c2ccc3c(c2)OCO3)cc1`, the growth in the assay with RPMI-8226 leukemia is 46.8%; with OVCAR-8 ovarian, 75.8%; with OVCAR-5 ovarian, 96.5%; in the assay with OVCAR-4 ovarian, 96.1%; in the assay with SK-OV-3 ovarian, 111%; in the assay on IGROV1 ovarian, 48.3%. Besides, the growth is 80.6% with OVCAR-3 ovarian; 103% with HS 578T breast; 84.5% with NCI/ADR-RES ovarian; 83% in the assay on T-47D breast; 87.6% in the assay on BT-549 breast; 62.6% with MDA-MB-435 melanoma. Besides, the growth was 47.8% in the assay on SW-620 colon; 26.2% with MCF7 breast; -5.9% (active) in the assay on HCT-116 colon; 69.2% in the assay with HCC-2998 colon; 35.9% in the assay with KM12 colon.
Turning to `CCOC(=O)CC(=O)c1c(C)cc(C)cc1C`, the growth in the assay with RPMI-8226 leukemia is 90.3%; in the assay on OVCAR-8 ovarian, 102%; in the assay on OVCAR-5 ovarian, 84.1%; in the assay with OVCAR-4 ovarian it was 113%; in the assay on SK-OV-3 ovarian, 105%; in the assay on IGROV1 ovarian, 108%. Moreover, the growth with OVCAR-3 ovarian is 117%; with HS 578T breast it was 91.7%; in the assay on NCI/ADR-RES ovarian it was 102%; with T-47D breast, 121%; with BT-549 breast, 93.5%; in the assay on MDA-MB-435 melanoma, 98.6%. For the same molecule, the growth in the assay on SW-620 colon was 103%; in the assay with MCF7 breast, 97.5%; in the assay on HCT-116 colon it was 91.2%; in the assay with KM12 colon, 95.5%.
Consider `COc1ccc(-c2cc(-c3cccnc3)nc3sc4c(=O)n(-c5ccc(C)cc5)nnc4c23)cc1OC`, for which the growth was 99.7% in the assay with RPMI-8226 leukemia; 105% in the assay with OVCAR-8 ovarian; 90% with OVCAR-5 ovarian; 109% in the assay on OVCAR-4 ovarian; 95% with SK-OV-3 ovarian; 99.6% in the assay on IGROV1 ovarian. Moreover, the growth in the assay with OVCAR-3 ovarian is 107%; with HS 578T breast, 93.9%; with NCI/ADR-RES ovarian it was 102%; in the assay on T-47D breast it was 99.3%; in the assay on BT-549 breast, 103%; with MDA-MB-435 melanoma, 99.3%. Besides, the growth in the assay with SW-620 colon was 94.4%; in the assay with MCF7 breast it was 99.7%; in the assay with HCT-116 colon it was 95%; in the assay on HCC-2998 colon, 109%; in the assay on KM12 colon it was 103%.
Take `CCN(CC)CCCCNc1ccc(NCCCCN(CC)CC)c2c1C(=O)c1ccccc1C2=O`: the growth is 47.8% with RPMI-8226 leukemia; 72.9% in the assay with OVCAR-8 ovarian; 114% with OVCAR-5 ovarian; 84.1% in the assay on OVCAR-4 ovarian; 122% in the assay with SK-OV-3 ovarian; 71.8% in the assay on IGROV1 ovarian. Also, the growth with OVCAR-3 ovarian is 91.5%; with HS 578T breast, 101%; in the assay with NCI/ADR-RES ovarian, 83.4%; in the assay with T-47D breast it was 122%; in the assay with BT-549 breast, 95.6%; in the assay on MDA-MB-435 melanoma it was 56%. In addition, the growth in the assay with SW-620 colon is -7.96% (active); in the assay on MCF7 breast it was 79.1%; in the assay on HCT-116 colon it was -58.4% (active); in the assay on KM12 colon, 26.9%.
